According to PubChem BioAssay AID540259 (Broad Institute, 2011):
Measured potencies and affinities stand elsewhere. Active and inactive are the calls of the source.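 Rule for the calls: active = cell killing, meaning signal decrease, with fitted half-maximal dose at or below ten times the top valid tested dose; inconclusive = poor fit, or flat curve with 30 to 70% signal loss; inactive = the rest.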

experiment: ATP-based viability loss in HeLa cells – cell-based, CellTiter-Glo luminescence, cherry-pick samples, cytotoxicity control for MITF activator project, dose response (AID 540259); conditions: 24 h; series mostly up to 35 µM

| SMILES | outcome |
| --- | --- |
| Cc1nn(CC(C)C)c(Cl)c1C(=O)NC1CCC(C)CC1 (stereo not given) | inactive |
| CN1C(=O)NC(=O)C(C)(C2=CCCCC2)C1=O (stereo not given) | inactive |
| COc1ccc(-c2cc(=NCCC(=O)O)c3cc(C)ccc3o2)cc1 | inactive |
| CC(Cc1ccccc1)/[N+]([O-])=C\c1ccc(C(F)(F)F)cc1 (stereo not given) | inactive |
| O=C1C(=O)N(c2ccccc2)P(=O)(N(CCCl)CCCl)N1c1ccccc1 | inactive |
